# Screening results (PubChem)
# Only some compounds are listed: those with a hit (about 4.1% of all), similar ones and a draw of the others.
# UGM FP inh = Mtb UDP-galactopyranose mutase inhibition; AID 504406; P9WIQ1; purified UGM, fluorescence polarization probe displacement; 320,000 compounds, 0.06% hits; inhibition, % at 10 µM; in the data active = inhibition above about 10%, passing the limit was not always enough
# Vc quorum ag = inducers of Vibrio cholerae quorum light production without autoinducers | V. cholerae BH1578 lux reporter, luminescence, 6 h | activation, % at 18.7 µM | 350,000 compounds, 0.16% hits; in the data active = activation mostly above about 9.7%, no sharp cut-off
# RecA intein inh = inhibitors of M. tuberculosis RecA intein splicing; P9WHJ3; cell-free RecA intein splicing, fluorescence; inhibition, % (concentration not given with the values); 290,000 compounds, 0.75% hits; AID 2221; in the data active = inhibition above about 30%;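 also: 0% = vehicle wells and 100% = reference inhibitor control wells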
# GDH-TPI counter = counter-screen for M. tuberculosis FBA inhibitors: GDH-TPI coupled enzymes. GDH-TPI coupled enzyme counterscreen, NADH absorbance. inhibition, % at 4.8 µM. 360,000 compounds, 1.2% hits. AID 588335; in the data active = inhibition above about 30%;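 also: 0% = DMSO wells and 100% = wells lacking the enzyme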
# Rv3671c protease = inhibitors of M. tuberculosis serine protease Rv3671c. P9WHR9. inhibition, % at 5.96 µM. 320,000 compounds, 0.048% hits. AID 2606; in the data active = inhibition above about 38%;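 also: extracellular domain of Rv3671c used as enzyme; 0% = enzyme with DMSO and 100% = no enzyme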
# Target sequence (P9WHR9 whole entry, looked up, the tested form may be a part): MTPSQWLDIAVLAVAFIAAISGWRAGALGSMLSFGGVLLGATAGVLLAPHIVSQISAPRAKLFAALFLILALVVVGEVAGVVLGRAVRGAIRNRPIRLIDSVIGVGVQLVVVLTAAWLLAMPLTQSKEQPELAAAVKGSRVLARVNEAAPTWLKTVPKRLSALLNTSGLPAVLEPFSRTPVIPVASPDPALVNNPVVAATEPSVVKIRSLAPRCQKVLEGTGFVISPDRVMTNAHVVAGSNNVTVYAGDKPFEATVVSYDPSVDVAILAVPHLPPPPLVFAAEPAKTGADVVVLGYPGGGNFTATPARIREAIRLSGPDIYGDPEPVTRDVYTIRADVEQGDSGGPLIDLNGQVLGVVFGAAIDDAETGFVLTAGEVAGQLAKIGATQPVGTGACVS
# Mtb FBA inh = Mtb fructose-bisphosphate aldolase inhibition. P9WQA3. purified M. tuberculosis FBA, fluorescence read-out. inhibition, % at 1 µM. 360,000 compounds, 2.3% hits; in the data active = inhibition above about 27%;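 also: 0% = vehicle and 100% = reference inhibitor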
# GFP chromophore = counter-screen: blocks GFP chromophore formation; shares compounds with RecA intein inh; cell-free GFP chromophore formation, fluorescence; EC50, µM; 2,100 compounds, 83% hits; AID 434968; call rule not given here
# Active calls of the source: *; i = inactive; ? = inconclusive; · = no result given.
SMILES,UGM FP inh,Vc quorum ag,RecA intein inh,GDH-TPI counter,Rv3671c protease,Mtb FBA inh,GFP chromophore
CCc1cccc(NC(=O)CSCc2cc(=O)[nH][nH]2)c1,1.7,2.1,81.4*,9.2,-9.1,1.5,11.6*
CSc1nc(=S)n(-c2ccc([N+](=O)[O-])cc2)c(C)c1C(C)=O,1.6,-0.1,34.8*,8.6,-2.4,-0.5,>38
Fc1ccccc1/C=N/N1CCN(Cc2ccccc2Cl)CC1,2.9,i,-0.2,5.5,4.4,-0.4,·
COc1ccc(/C=C2\SC(=S)N(CCCC(=O)Nc3ccc(O)cc3)C2=O)cc1,-0.2,0.0,40.1*,25.3,-3.9,-4.7,>38
Cc1cc(N)ccc1N1CCCC1,-2.8,i,3.4,-3.8,20.7,-1.7,·
COc1ccc(C2C(C#N)=C(N)Oc3n[nH]c(C)c32)cc1Cn1nnc2ccccc21 (configuration not stated),-3.8,i,60.5*,4.8,-4.1,0.5,13.4*
CC(NS(=O)(=O)c1ccc(Br)cc1F)[C@H](O)c1ccccc1 (some centres not stated),·,-0.2,·,-5.7,·,0.3,·
Cc1[nH]n(-c2ccccc2)c(=O)c1/C=C1\C=NN=C1c1ccccc1,1.3,-0.7,81.9*,12.2,-26.7,-2.9,7.41*
CS(=O)(=O)c1nc([N+](=O)[O-])nn1CCCc1ccccc1,-0.9,-0.7,51.2*,5.4,-2.4,-1.6,26.1*
CC1=C(C)CC2(SC1)C(=O)N(c1ccccc1)N=C2N (configuration not stated),0.6,-0.4,75.8*,6.8,15.8,0.9,4.15*
Nc1ccc(O)cc1,5.0,·,80.8*,·,2.1,·,31.4*
Cc1nnc(N/N=C\c2ccc(-c3ccccc3[N+](=O)[O-])o2)n1N,-2.1,-0.2,50.5*,5.2,-68.2,-27.4,39.3*
COc1ccc(C(C(=O)NC2CCCCC2)N(C(=O)CCl)c2ccc(Cl)cc2)cc1 (configuration not stated),-1.1,0.1,67.3*,-3.6,-4.0,2.8,?
C[n+]1c(-c2ccccc2)sc([S-])c1-c1ccccc1,-2.3,-0.7,3.4,-2.3,8.8,-0.5,·
CCN(CC)C(=O)C1=C(C)N(Cc2ccc(OC)cc2)C(=O)C(CC(=O)NCc2cccs2)C1 (configuration not stated),·,i,·,4.3,·,-0.8,·
COc1ccc(NC(=O)C(=O)c2cn(CC(=O)N3CCCC3)c3ccccc23)cc1OC,-0.2,-4.2,-1.6,13.7,-4.9,5.8,·
Clc1ccc(/C=N/N2CCCCC2)cc1,-0.5,i,0.4,7.2,-8.3,1.1,·
O=C1CCCC(O)=C1C(C#Cc1ccccc1)C1=C(O)CCCC1=O,4.0,i,30.3*,8.9,5.9,-4.9,11.6*
COc1ccc2[nH]c(C(=O)O)c(CCN3C(=O)c4ccc(C(=O)O)cc4C3=O)c2c1,-0.3,-0.6,-3.0,-4.4,-9.0,2.5,·
CCCCN1C2=C(C(=O)CCC2)C(c2ccc(Cl)c(Cl)c2)C2=C1c1ccccc1C2=O (configuration not stated),-1.7,i,1.0,-10.8,-7.0,-14.2,·
CC1(C(=O)NS(=O)(=O)C2CC2)CCN(C(=O)c2cc3ccccc3s2)C1 (configuration not stated),·,i,·,8.0,·,2.3,·
O=C(CCc1nc(-c2ccccc2)no1)NC1CCCCCC1,·,i,·,-3.5,-7.7,0.8,·
COc1ccc(-c2cc(=O)[nH][nH]2)cc1,0.6,i,98.4*,-2.8,-101.8,1.1,1.86*
CC(=O)c1c(C)nc(-c2ccc(Cl)cc2)nc1N=CN(C)C,1.0,2.8,-4.4,-7.5,-19.1,7.6,>38
Cc1ccc(C)c(NC(=O)c2ccc(OCc3c(C)noc3C)cc2)c1,1.5,-1.4,·,1.1,-4.7,-0.8,·
SMILES,UGM FP inh,Vc quorum ag,RecA intein inh,GDH-TPI counter,Rv3671c protease,Mtb FBA inh,GFP chromophore
Cc1oc2c(c(C)cc3oc(=O)c(CC(=O)N[C@@H](CCCNC(N)=O)C(=O)O)c(C)c32)c1C,-0.5,0.6,-14.1,5.3,-5.2,10.8,·
CCCc1[nH]nc2c1C(c1cccnc1)C(C#N)=C(N)O2 (configuration not stated),0.4,-0.2,·,2.5,-1.3,-1.9,·
Cc1[nH]c2ccccc2c1C(C#N)(C#N)C1C(=O)c2ccccc2C1=O,-3.4,i,42.1*,13.6,-70.2,-4.7,34.1*
O=C(NCc1ccco1)c1cc(-c2ccccc2)nc2ccccc12,1.4,-0.7,2.7,7.5,-6.1,0.3,·
COc1ccc(/C=C/C(=O)c2ccc(O)cc2)cc1COc1ccc(F)cc1,1.5,-0.5,35.7*,18.8,-72.5,-0.8,>38
CC(C)(C)n1cn[nH]c1=S,-3.1,-12.4,1.8,13.2,-0.5,3.8,·
Cc1nnc(N/N=C/c2ccccc2O)n1N,1.3,0.2,75.2*,0.3,-95.8,-9.7,12.2*
O=C(COC(=O)c1cnc(Cl)c(Cl)c1)NC1CC1,-2.4,3.2,·,-6.0,-7.0,-2.1,·
O=C(CCl)N(c1ccccc1)c1ccccc1,·,-1.0,79.5*,-2.2,·,0.9,21.6*
CN(CCCNC(=O)c1cc2c(Cl)nc3ccccc3c2s1)Cc1ccccc1,-0.1,-0.3,4.6,6.1,-5.9,-3.1,·
NS(=O)(=O)c1ccc(CCNC(=O)c2cccc(S(=O)(=O)N3CCc4ccccc43)c2)cc1,·,-0.2,·,0.9,·,-3.4,·
O=C(CSc1ccccc1)NNC(=O)c1ccccc1O,-0.1,-0.3,4.3,5.8,3.5,3.8,·
O=C(OCn1ncc(Br)c(Br)c1=O)c1ccccc1Cl,2.6,i,63.9*,6.7,-9.5,0.0,1.75*
O=C(OCn1ncc(Br)c(Br)c1=O)c1ccc(F)cc1,-2.8,-0.8,72.6*,-0.8,-4.7,0.0,2.18*
COc1cc(NC(=O)c2cccc3c(-c4cnn(C)c4)coc23)cc(OC)c1OC,·,-0.4,·,-3.5,·,0.4,·
O=C1C(Cl)=C(N2CCCCC2)C(=O)N1c1ccccc1,2.0,-1.4,40.9*,1.2,-11.2,-5.6,8.78*
CCOC1(OCC)C(c2ccc(Cl)cc2)C(C#N)(C#N)C1(OCC)OCC (configuration not stated),-0.2,4.3,55.9*,6.1,-6.8,-5.9,>38
COc1ccc(OC)c(N2C(=O)C(Cl)=C(N3CCCCC3)C2=O)c1,2.9,i,62.6*,9.2,4.0,1.2,16.9*
O=C1Cc2ccccc2C(=O)N1Cc1ccccc1,4.2,i,90.4*,12.7,-51.8,4.5,1.87*
Cc1cc(C(=O)c2ccccc2)c(NC(=O)CCl)s1,-0.4,-0.4,58.4*,6.4,-7.0,-3.1,16.8*
C[C@H](CO)N1C[C@H](C)[C@H](CN(C)Cc2cccc(C(F)(F)F)c2)OCc2ccccc2-c2c(n(C)c3ccccc23)C1=O,·,1.1,·,-4.3,·,0.5,·
COc1ccccc1N=C1NC(=O)/C(=C/c2ccc(N(C)C)cc2)S1,-12.3,i,-5.0,9.4,-0.9,-14.4,·
Cc1ccc2c(c1)c1c(n2CC(O)CN2CCCCCC2)CCCC1 (configuration not stated),-1.3,i,44.2*,1.1,1.3,4.0,>38
CCOc1cc(/C=C2\C(=O)N(CCC#N)N=C2C)ccc1OCC(N)=O,-0.3,-0.4,88.3*,0.3,-152.5,-6.4,9.29*
O=c1cc(-c2ccc(Cl)cc2)[nH][nH]1,0.1,-0.3,93.6*,-9.7,-152.6,-0.5,1.87*
